Screening data as filed in PubChem.
Rows were chosen to be rich in hits. Some 7% of all compounds tested hit in one or more screens of this group.
ADAM10 inh: human ADAM10 inhibitors, primary screen, biochemical, QFRET, HTS; recombinant ADAM10, EDANS/DABCYL FRET peptide cleavage, 3 h; inhibition, % at 7 µM; actives 0.62% (n = 370,000);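 active means inhibition above a per-campaign cutoff equal to the mean of compounds falling between control-based bounds plus 3 SD, cut at about 20% in these data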
Target sequence (O14672 214-748 limits assumed): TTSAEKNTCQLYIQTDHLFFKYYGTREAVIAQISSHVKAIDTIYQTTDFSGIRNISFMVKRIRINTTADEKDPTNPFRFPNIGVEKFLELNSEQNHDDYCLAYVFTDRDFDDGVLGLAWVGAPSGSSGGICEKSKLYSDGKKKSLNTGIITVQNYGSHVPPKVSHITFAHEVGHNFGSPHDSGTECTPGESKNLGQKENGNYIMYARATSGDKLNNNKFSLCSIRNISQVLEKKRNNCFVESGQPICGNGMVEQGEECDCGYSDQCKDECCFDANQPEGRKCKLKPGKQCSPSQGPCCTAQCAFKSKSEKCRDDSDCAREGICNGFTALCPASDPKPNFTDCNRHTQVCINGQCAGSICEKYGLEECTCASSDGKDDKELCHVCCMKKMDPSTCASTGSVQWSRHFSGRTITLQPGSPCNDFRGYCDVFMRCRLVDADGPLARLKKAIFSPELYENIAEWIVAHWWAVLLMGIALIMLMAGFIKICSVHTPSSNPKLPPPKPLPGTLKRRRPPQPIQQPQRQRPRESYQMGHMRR
NR3A LBD binder: binders of NR3A ligand-binding domain, primary screen, biophysical, differential scanning fluorimetry, uHTS; NR3A LBD differential scanning fluorimetry, Tm shift; 0% = protein alone, 100% = glycine-bound protein; Glutamate receptor ionotropic, NMDA 3A (GRIN3A) ligand-binding domain; Tm shift relative to glycine control, % at 25 µM; actives 2.5% (n = 340,000); AID 1259313, 2017;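 active means melting temperature shift of at least 10% of the positive control shift, at one fixed dose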
proKLK7 act: proKLK7 zymogen activators, primary screen, biochemical, fluorescence intensity; Kallikrein-7 (Homo sapiens), P49862; purified proKLK7, EDANS-DABCYL substrate fluorescence; 100% is mature enzyme control, 0% vehicle; activation, % at 7 µM; actives 0.9% (n = 370,000); AID 652039, 2013;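 active means activation above the mean of all tested compounds plus 3 SD, computed per campaign excluding outliers beyond control limits, cut at about 13% in these data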
rCAG binder: binders of r(CAG) RNA repeats, primary screen, biochemical, fluorescence. r(CAG) RNA repeat, TO-PRO-1 dye displacement fluorescence. inhibition, % at 3 µM. actives 1.3% (n = 370,000). AID 651821, 2012;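 active means inhibition above the plate cutoff, the mean of all test compounds on that plate plus 3 SD, cut at about 35% in these data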;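 further: higher means more dye released from RNA so lower well fluorescence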
AHR act: AHR activators, primary screen, cell-based, luminescence, luciferase reporter, human | Aryl hydrocarbon receptor (Homo sapiens), P35869 | AHR-responsive luciferase reporter cells | activation, % at 5 µM | actives 2.5% (n = 320,000); in the data active means activation above about 47%
ADAM17 inh: ADAM17 inhibitors, primary screen, biochemical, QFRET; inhibition, % at 6.95 µM; AID 720648, 2013; actives 0.83% (n = 370,000); recombinant ADAM17, EDANS/DABCYL FRET peptide cleavage; Disintegrin and metalloproteinase domain-containing protein 17 (Homo sapiens), P78536;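 active means inhibition above the mean of compounds lying between control limits plus 3 SD, set per campaign, cut at about 8.5% in these data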
KLK7 act conf: proKLK7 zymogen activators, confirmation, biochemical, fluorescence intensity, triplicate. shares compounds with proKLK7 act. purified proKLK7, EDANS-DABCYL substrate fluorescence; scaled: vehicle 0, mature enzyme 100. activation, % at 7 µM. actives 68% (n = 3,200). AID 686949, 2013;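 active means activation, as change over the incubation, above the mean of all tested compounds plus 3 SD, cut at about 13% in these data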
EDANS interfere: EDANS-DABCYL substrate optical interference, artefact control for kallikrein-7 zymogen activator project, biochemical, fluorescence intensity, high throughput; shares compounds with proKLK7 act; no enzyme, 4 h; solvent 0%, active enzyme control 100%; activation, % at 7 µM; actives 80% (n = 3,200); AID 686952, 2013;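 active means activation above the all-compound mean plus 3 SD, ignoring values outside control-based bounds, cut at about 4.8% in these data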;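 further: value is the 4 h activation minus the activation read at time zero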
Numbers stand for hits.

What do the screens show for `COc1ccccc1C(=O)NCc1ccccn1`?
ADAM10 inh: inactive; NR3A LBD binder: inactive; proKLK7 act: inactive; rCAG binder: inactive; AHR act: inactive; ADAM17 inh: inactive

Results for CC/C=C\[C@H](O)[C@H](O)C1=C(C)C(=O)[C@]2(O1)C(=O)N[C@@](OC)(C(=O)c1ccccc1)[C@@H]2O ?
ADAM10 inh: inactive; proKLK7 act: inactive; rCAG binder: inactive; ADAM17 inh: inactive

How did O=C1c2ccccc2NC(c2cccc(O)c2)N1Cc1ccco1 (centres undefined) do in these assays?
ADAM10 inh: inactive; NR3A LBD binder: inactive; proKLK7 act: 27; rCAG binder: inactive; AHR act: 48; ADAM17 inh: inactive; KLK7 act conf: 29; EDANS interfere: 29

What do the screens show for `CC1CCN(C(=O)CSc2nnc(CNC(=O)c3ccc(S(=O)(=O)N(C)C)cc3)o2)CC1`?
ADAM10 inh: inactive; NR3A LBD binder: inactive; proKLK7 act: inactive; rCAG binder: inactive; AHR act: inactive; ADAM17 inh: inactive

How did Cc1ccc(CNC(=O)[C@H](C)[C@H]2C[C@]2(C)[C@H](NC(=O)OCc2ccccc2)c2ccccc2)o1 do in these assays?
NR3A LBD binder: inactive; AHR act: inactive

What do the screens show for `O=C1/C(=C/c2ccc(O)cc2)SC(=S)N1Cc1cccnc1`?
ADAM10 inh: inactive; NR3A LBD binder: inactive; proKLK7 act: inactive; rCAG binder: inactive; AHR act: inactive; ADAM17 inh: inactive

How did C=C(C)Cn1c2ccc(NC(=O)CCOCC)cc2c(=O)n1C do in these assays?
ADAM10 inh: inactive; proKLK7 act: 24; rCAG binder: inactive; ADAM17 inh: inactive; KLK7 act conf: 19; EDANS interfere: 22

What do the screens show for `COc1cc(/C=C/c2cc[n+](C)cc2)ccc1OCC(=O)Nc1ccccc1`?
ADAM10 inh: inactive; NR3A LBD binder: inactive; proKLK7 act: 24; rCAG binder: inactive; AHR act: inactive; ADAM17 inh: inactive; KLK7 act conf: 28; EDANS interfere: 25

Results for COCCNC(=O)/C(C#N)=C/c1cn(CC(=O)NCc2ccco2)c2ccccc12 ?
ADAM10 inh: inactive; NR3A LBD binder: inactive; proKLK7 act: 75; rCAG binder: inactive; AHR act: inactive; ADAM17 inh: inactive; KLK7 act conf: inactive; EDANS interfere: 5.8

Results for CNc1cncc(-c2ccc(F)cc2F)n1 ?
ADAM10 inh: inactive; proKLK7 act: 14; rCAG binder: inactive; ADAM17 inh: inactive; KLK7 act conf: 20; EDANS interfere: 50

Results for O=c1cccc2n1Cc1cc3ccccc3nc1-2 ?
ADAM10 inh: inactive; NR3A LBD binder: inactive; proKLK7 act: 47; rCAG binder: inactive; AHR act: 58; ADAM17 inh: inactive; KLK7 act conf: 60; EDANS interfere: 69

How did CN(C)c1ccc(-c2nc3cc(N)ccc3o2)cc1 do in these assays?
ADAM10 inh: inactive; NR3A LBD binder: inactive; proKLK7 act: 23; rCAG binder: inactive; ADAM17 inh: inactive; KLK7 act conf: inactive; EDANS interfere: 24

How did CSCCC(NS(=O)(=O)c1ccc(Cl)cc1)C(=O)OCc1c(Cl)cccc1Cl (centres undefined) do in these assays?
ADAM10 inh: inactive; NR3A LBD binder: inactive; proKLK7 act: inactive; rCAG binder: inactive; AHR act: inactive; ADAM17 inh: inactive

What do the screens show for `COc1ccccc1NS(=O)(=O)c1cccc(C(=O)N/N=C/c2ccc(OCC(=O)O)cc2)c1`?
ADAM10 inh: inactive; NR3A LBD binder: inactive; proKLK7 act: inactive; rCAG binder: inactive; AHR act: inactive; ADAM17 inh: inactive

Results for CCn1nc(NS(=O)(=O)c2ccc(NC(C)=O)cc2)c2cc3ccccc3nc21 ?
ADAM10 inh: inactive; NR3A LBD binder: inactive; proKLK7 act: inactive; rCAG binder: inactive; AHR act: inactive; ADAM17 inh: inactive

How did N#C/C(=N\Nc1ccccc1Cl)C(=O)c1ccccc1 do in these assays?
ADAM10 inh: inactive; NR3A LBD binder: inactive; proKLK7 act: inactive; rCAG binder: inactive; AHR act: inactive; ADAM17 inh: inactive

What do the screens show for `CCN(CC)CCNC(=O)c1cc2c(=O)n(C)c3ccccc3c2s1`?
ADAM10 inh: inactive; NR3A LBD binder: inactive; proKLK7 act: 27; rCAG binder: inactive; AHR act: inactive; ADAM17 inh: inactive; KLK7 act conf: inactive; EDANS interfere: inactive

What do the screens show for `CCN1CCN(c2nc(-c3ccccc3)c3ccccc3n2)CC1`?
ADAM10 inh: inactive; NR3A LBD binder: inactive; proKLK7 act: 28; rCAG binder: inactive; AHR act: inactive; ADAM17 inh: inactive; KLK7 act conf: inactive; EDANS interfere: inactive

What do the screens show for `COC(=O)C1CN(Cc2ccc(OC)cc2)CCS(=O)(=O)N1Cc1cn(CCOC(C)=O)nn1` (centres undefined)?
ADAM10 inh: inactive; proKLK7 act: inactive; rCAG binder: inactive; ADAM17 inh: inactive

Results for O=C1NC(=S)N/C1=C\c1ccccc1OCc1ccc(C(=O)O)cc1 ?
ADAM10 inh: inactive; NR3A LBD binder: inactive; proKLK7 act: inactive; rCAG binder: inactive; AHR act: inactive; ADAM17 inh: inactive

What do the screens show for `Cc1cccc(C2Nc3ccccc3C(=O)N2c2ccc(F)cc2)n1` (centres undefined)?
ADAM10 inh: inactive; NR3A LBD binder: inactive; proKLK7 act: 28; rCAG binder: inactive; AHR act: inactive; ADAM17 inh: inactive; KLK7 act conf: 23; EDANS interfere: 21

What do the screens show for `O=C1NC(c2cccc(OCc3ccccc3)c2)Nc2ccccc21` (centres undefined)?
ADAM10 inh: inactive; NR3A LBD binder: 13; proKLK7 act: 14; rCAG binder: inactive; ADAM17 inh: inactive; KLK7 act conf: inactive; EDANS interfere: inactive

How did O=S1(=O)N[C@@H](Cc2ccccc2)COc2cc(NC3CC3)ccc21 do in these assays?
ADAM10 inh: inactive; proKLK7 act: inactive; rCAG binder: inactive; ADAM17 inh: inactive

What do the screens show for `Cc1cc(C)nc(NS(=O)(=O)c2ccc(NC(=O)c3ccccc3[N+](=O)[O-])cc2)n1`?
ADAM10 inh: inactive; NR3A LBD binder: inactive; proKLK7 act: inactive; rCAG binder: inactive; AHR act: inactive; ADAM17 inh: inactive

What do the screens show for `Cc1cccc(C(=O)Nc2cccc(C(=O)N/N=C/c3ccc4c(c3)OCO4)c2)c1`?
ADAM10 inh: inactive; NR3A LBD binder: inactive; proKLK7 act: inactive; rCAG binder: inactive; AHR act: inactive; ADAM17 inh: inactive

Results for Cc1ccccc1C(=O)N(C)[C@H]1C[C@H]2c3[nH]c4ccccc4c3CCN2C(=O)[C@H]1[C@H](C)O ?
ADAM10 inh: inactive; proKLK7 act: 78; rCAG binder: inactive; ADAM17 inh: inactive; KLK7 act conf: 27; EDANS interfere: 27

What do the screens show for `COc1ccc(-c2[nH]nc3oc(=O)cc(C)c23)cc1`?
ADAM10 inh: inactive; NR3A LBD binder: inactive; proKLK7 act: 12.9; rCAG binder: inactive; AHR act: inactive; ADAM17 inh: inactive; KLK7 act conf: 14.8; EDANS interfere: 21.3
